# Measured values reported in the supplement of paper PMC11219838.
# Values without a mark were called inactive.
# Tested on: Caenorhabditis elegans L1 (N2)
# Assay: survival and reproduction score of C. elegans L1 (0: 0-10 living worms, 1: 11-20, 2: 21-50, 3: >50, 4: overgrown) (score 0-4); higher = more worms, less nematicidal, active = 1 or less; extreme values may be limits of the assay
# Conditions: 60 µM; 6 days; temperature: 20 °C
# Summary of the method: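 After compound was pinned to 60 µM final (0.6% v/v DMSO) into wells with roughly 20 synchronized C. elegans N2 L1s and E. coli HB101 in liquid NGM, the sealed 96-well plates were shaken at 200 rpm for 6 days at 20 °C. Under a dissection microscope, survival and reproduction were graded ordinally by living worms per well. A grade of 0 stood for 0–10 worms and 4 for overgrown, starved wells; two biological replicates were averaged.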
row,SMILES,survival and reproduction score
1,CCNC(=O)c1ccccc1-c1nc(-c2ccccc2)no1,4
2,COc1ccc(OC(C)c2nc(-c3cccnc3)no2)cc1 (stereo not given),4
3,Cc1ccc(-c2nc(-c3cccc(C)c3)no2)cc1,1 (active)
4,COc1ccc(OCc2nc(-c3cccc(Br)c3)no2)cc1,4
5,C(=C\c1ccccc1)/CSc1nnc(-c2ccncc2)o1,4
6,Cc1cc(OCc2nc(-c3ccncc3)no2)c(C)cc1Br,4
7,Cc1csc(NC(=O)CSc2nnc(-c3cccc(Cl)c3)o2)n1,4
8,O=C(CSc1nnc(-c2ccc(Br)cc2)o1)OCc1ccccc1,4
9,COc1ccc(Cl)cc1-c1noc(-c2ccccc2)n1,1 (active)
10,O=C(CSc1nnc(-c2ccc(Br)cc2)o1)N1CCCCCC1,4
11,c1ccc(COc2cccc(-c3nc(-c4ccccn4)no3)c2)cc1,4
12,Clc1ccc(CSc2nnc(-c3ccccc3)o2)c(Cl)c1,4
13,O=C(CSc1nnc(-c2ccncc2)o1)Nc1ccccc1Cl,4
14,Cc1ccc(-c2noc(-c3ccco3)n2)s1,0 (active)
15,COc1nc(-c2ccc(C)cc2)ccc1-c1noc(-c2cccc(C)c2)n1,4
16,Cc1ccc(NC(=O)CSc2nnc(-c3ccco3)o2)cc1Br,4
17,Cc1ccc(-c2nc(-c3ccc(Br)cc3)no2)cc1,4
18,COc1ccc(-c2noc(-c3ccccc3C)n2)cc1,0 (active)
19,CCc1cccc(CC)c1NC(=O)CSc1nnc(-c2ccccc2OC)o1,4
20,O=C(CSc1nnc(-c2ccco2)o1)c1ccc(Br)cc1,4
